99 compounds from PubChem BioAssay AID1220 (Sanford-Burnham Center for Chemical Genomics, 2008) can be followed below.

The structures appear in SMILES notation. About 1,300 (0.68%) of roughly 190,000 compounds were called active. Rule as the data show it: active = inhibition above about 50%; inactive = the rest. Shown is part of a subset that was picked to be rich in actives.

Sequence of Mannose-6-phosphate isomerase (Homo sapiens) (P34949 whole entry, looked up): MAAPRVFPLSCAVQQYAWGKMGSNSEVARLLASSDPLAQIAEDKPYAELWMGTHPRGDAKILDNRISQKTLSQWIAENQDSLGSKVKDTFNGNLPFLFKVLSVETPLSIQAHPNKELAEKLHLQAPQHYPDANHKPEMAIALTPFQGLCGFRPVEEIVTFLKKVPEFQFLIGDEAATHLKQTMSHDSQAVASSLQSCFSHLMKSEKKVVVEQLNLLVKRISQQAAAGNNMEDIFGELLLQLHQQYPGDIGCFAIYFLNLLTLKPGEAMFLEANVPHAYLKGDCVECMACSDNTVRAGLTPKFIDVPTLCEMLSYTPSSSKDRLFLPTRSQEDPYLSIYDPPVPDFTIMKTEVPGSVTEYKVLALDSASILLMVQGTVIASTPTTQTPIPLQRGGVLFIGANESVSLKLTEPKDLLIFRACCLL

This experiment concerns the target Mannose-6-phosphate isomerase (Homo sapiens) (UniProt P34949). Nature of the experiment: MPI inhibition at elevated mannose 6-phosphate – biochemical, fluorescence intensity, high mannose 6-phosphate, primary screen (AID 1220). As to conditions: recombinant PMI enzyme, coupled fluorescence intensity; at 20 µM; hits give high values.
As to `O=C(Nc1ccc2c(c1)OCCO2)Nc1ccc2c(c1)OCO2`, the inhibition is 13% (inactive).
In the case of `O=C(N/N=C\c1c(O)ccc2ccccc12)c1ccc(S(=O)(=O)N2CCCCC2)cc1` it was -8.7% (inactive); in that of `O=C(Cc1c[nH]c2ccccc12)NCc1ccco1`, 7.4% (inactive).
Consider `Cc1ccc(C(=O)NCCCNc2ccccc2[N+](=O)[O-])cc1`, for which the inhibition was 1.8% (inactive).
In the case of `Cc1ccc(Cl)cc1NC(=O)C1CCCN(S(=O)(=O)c2c(C)noc2C)C1` (centres undefined) it was 50.2% (active); in that of `Cc1c(Br)c(=O)oc2c(Br)c(O)c(O)cc12`, -33.8% (inactive).
In the case of `CS(=O)(=O)N1CCC(Oc2ccccc2C(=O)NC(C2CC2)C2CC2)CC1` it was 2.8% (inactive); in that of `O=C(O)c1cccc(NS(=O)(=O)c2ccc(Cl)c(C(=O)O)c2)c1`, 1.9% (inactive).
For `CCCCOC(=O)c1ccc(Nc2ccc([N+](=O)[O-])cn2)cc1`, the inhibition is -10.3% (inactive).
On to `CCC(=O)NC(/C=C/c1ccccc1)c1cc([N+](=O)[O-])c2cccnc2c1O` (centres undefined), for which the inhibition was 46.8% (inactive).
Then `COc1ccc(NC(=O)c2sccc2C)cn1`, with 12.5% (inactive); and `CCOc1ccc(N(CC(=O)N/N=C/c2cccnc2)S(C)(=O)=O)cc1`, with -3.8% (inactive); and `COc1cc(/C=N/NC(=O)C(Cc2c[nH]c3ccccc23)NC(=O)OCC(C)C)cc([N+](=O)[O-])c1O` (centres undefined), with 6.2% (inactive).
Then `O=c1[nH]c2ccccc2c(O)c1-c1cc2ccccc2oc1=O`, with -2.4% (inactive); and `CCOc1ccc(/C=C2\SC(N3CCc4ccccc4C3)=NC2=O)cc1`, with 3.5% (inactive); and `CCN1CCN(C(=O)c2ccccc2NS(=O)(=O)c2ccc(Cl)cc2)CC1`, with -3.6% (inactive).
Then `CCn1c2ccccc2c2cc(NC(=O)C(=O)N3CCOCC3)ccc21`, with 50.2% (active); and `Fc1ccccc1CNc1cc(Cl)cc(Cl)c1`, with 5.3% (inactive); and `CCC(C)NC(=O)CO/N=C/c1ccc(C(=O)OC)cc1` (centres undefined), with 23.9% (inactive).
Take `CCN(CC)c1ccc(N=Cc2ccc([N+](=O)[O-])o2)cc1`: the inhibition was 59.7% (active).
Then `O=C(Nc1ccc([N+](=O)[O-])cc1)C1C(c2ccccc2)=C1c1ccccc1`, with 1.6% (inactive); and `CC(=O)c1ccc(N2CCN(c3ccc(C(N)=O)cc3[N+](=O)[O-])CC2)cc1`, with -10.4% (inactive).
In the case of `c1ccc(COC2CCCN(Cc3nc(-c4cccs4)no3)C2)nc1` (centres undefined) it was 13.3% (inactive); in that of `Cc1ccc(-c2ccc(=O)n(CC(=O)NCCCN3CCCCC3C)n2)cc1` (centres undefined), 12.3% (inactive).
In the case of `CCOc1ccc(NC(=S)N(CCN2CCOCC2)Cc2cc3cc4c(cc3[nH]c2=O)OCO4)cc1` it was 61.3% (active).
Take `Cc1ccc(N)cc1-n1c(C)ccc1C`: the inhibition is 27.5% (inactive).
Then `Cc1ccc2c(c1)nnn2C1CCN(S(=O)(=O)c2ccc(C(=O)N3CC(C)CC(C)C3)cc2)CC1` (centres undefined), with 10.4% (inactive); and `COc1cc(C2C(C#N)=C(C)NC(C)=C2C#N)cc(OC)c1OC`, with 2% (inactive).
As for `CCOc1cc(N2CCOCC2)c(OCC)cc1NS(=O)(=O)c1ccc(Cl)s1`, the inhibition is 54.3% (active).
In the case of `O=C(CCNc1cc(Cl)cc(Cl)c1)c1cccs1` it was 7.8% (inactive).
Consider `CCOCCCNc1ncc2c(n1)CC(c1ccc(C)cc1)CC2=O` (centres undefined), for which the inhibition is 9.4% (inactive).
In the case of `COc1ccc2c(c1)CC/C2=N\OC(=O)c1cccc(C)c1` it was 2.5% (inactive).
Then `CCN(CC)c1ccc(/C=N/N=C(N)N)c(O)c1`, with 64% (active); and `CCOc1ccc(NC(=S)N(CCN2CCOCC2)Cc2cc3cc4c(cc3[nH]c2=O)OCCO4)cc1`, with 24.8% (inactive).
Then `Clc1cc(Cl)cc(C2=NCCC(c3ccccc3)O2)c1` (centres undefined), with 15.6% (inactive); and `O=S(=O)(Nc1nc2ccccc2nc1Cl)c1ccc2ccccc2c1`, with 60.1% (active); and `CCN1/C(=C/c2ccc3cc(C)ccc3[n+]2CC)Sc2cc(C)ccc21`, with 15% (inactive).
For the compound `Cc1nc2ccc(NC(=O)c3ccc(S(=O)(=O)N4CCOCC4)cc3)cc2s1`, the inhibition is -2.3% (inactive).
`CCOC(=O)c1ccc(NC(=O)CSc2nnc(CNc3ccc(C)cc3)n2C)cc1`: the inhibition was 11.2% (inactive).
Then `Oc1ccc(Br)cc1C=Nc1ccc(Cl)cc1`, with 13.7% (inactive); and `CCCCn1nnnc1SCC(=O)c1ccc(C)c(C)c1`, with 7.7% (inactive).
In the case of `CCOC(=O)C(NC(=O)Nc1cccc(C)n1)(OCC(F)(F)F)C(F)(F)F` (centres undefined) it was 59.1% (active).
Then `Cc1ccc(NC(=O)CN2CCN(CCN=CC3=C(O)CC(C)(C)CC3=O)CC2)cc1`, with -3.9% (inactive); and `O=C(O)CCCN1C(=O)/C(=C/c2ccc(-c3nc4ccccc4s3)o2)SC1=S`, with -50.1% (inactive).
Turning to `Cc1cc(NC(=O)NC2(C(F)(F)F)Oc3ccc(Cl)cc3O2)no1` (centres undefined), the inhibition was 12.7% (inactive).
On to `CCCc1n(CC)c2ccccc2[n+]1CC(O)COC1CCCCC1` (centres undefined), for which the inhibition is -2.9% (inactive).
Then `CN1CCN(CC(=O)Nc2cc(N3CCOCC3)ccc2[N+](=O)[O-])CC1`, with 62.6% (active); and `Cc1ccc(C(=O)NCC(=O)OC(C)C(=O)NCCC2=CCCCC2)cc1C` (centres undefined), with 4.6% (inactive); and `Cc1ccc(-c2nc(N)sc2C)cc1`, with -10.2% (inactive).
In the case of `Oc1ccc2c(c1)C1CCCC1(N1CCOCC1)O2` (centres undefined) it was 24.6% (inactive); in that of `Cc1cccc(N2CCN(C(=S)c3ccc(-c4ccccc4[N+](=O)[O-])o3)CC2)c1`, 57.3% (active).
Then `COc1ccccc1OCC(=O)Sc1ccc(C)cc1`, with 13% (inactive); and `O=C(COC(=O)[C@H](Cc1ccccc1)NC(=O)c1ccco1)NC(c1ccccc1)c1ccccc1`, with 11.5% (inactive).
Take `O=C(NC(=S)N1CCN(Cc2ccccc2)CC1)c1ccccc1`: the inhibition is 13% (inactive).
Then `Cn1nnnc1SCCNCc1ccc(Cl)cc1`, with 3.8% (inactive); and `CCOC(=O)c1c(C)[nH]c2cc(Br)c(O)cc12`, with 2.1% (inactive); and `CN1CCN(C2=CC3=CC(=C(C#N)C#N)CCC3CC2)CC1` (centres undefined), with 61.8% (active).
For `CCCN(Cc1cc2ccc(C)cc2[nH]c1=O)C(=O)c1ccccn1`, the inhibition was 11% (inactive).
Take `Cc1cccc(N2CCC(N3CCN(C4CCCCC4)C(CCO)C3)CC2)c1C` (centres undefined): the inhibition is 22.8% (inactive).
Then `CC(C)c1ccccc1NC(=O)COC(=O)CNC(=O)c1ccc(Br)cc1`, with 4.8% (inactive).
In the case of `CCOC(=O)c1cc2c(ccn2C)n1CC(=O)N1C(C)CCCC1C` (centres undefined) it was 52% (active); in that of `Cc1ccc(C(=O)Nc2ccc(C(=O)N/N=C/c3c[nH]c4ccccc34)cc2)cc1`, 11.4% (inactive); in that of `CCOC(=O)C(Cc1c(F)cccc1Cl)c1ccno1` (centres undefined), -11.3% (inactive).
For `Cc1ccc(S(=O)(=O)Nc2nc3ccc(S(=O)(=O)N4CCCC4)cc3s2)cc1`, the inhibition is -22.6% (inactive).
Then `NNC(=O)COc1ncn(-c2ccccc2)n1`, with 4.5% (inactive).
Then `CCOc1cc(/C=C2\N=C(SCC)SC2=O)cc([N+](=O)[O-])c1OC(C)=O`, with 53.1% (active); and `O=C1S/C(=C/c2ccc(N3CCOCC3)o2)C(=O)N1Cc1c(F)cccc1Cl`, with 5.6% (inactive); and `CCOC(=O)c1c(NC(=O)CN2CCCc3ccccc32)sc(C)c1CC`, with 7.2% (inactive).
Then `S=C(c1ccc2c(c1)OCO2)N1CCCC1`, with 7.1% (inactive); and `Cc1ccc(NC(=O)c2ccc(Nc3c([N+](=O)[O-])cc([N+](=O)[O-])cc3[N+](=O)[O-])cc2)cc1`, with 3.9% (inactive); and `CCOc1cc(N2CCOCC2)c(OCC)cc1NC(=O)CSc1ncn[nH]1`, with 53% (active).
Regarding `CCOC(=O)Cn1c(-c2cccnc2Cl)nc2cc(Cl)c(Cl)cc21`, the inhibition is 21.1% (inactive).
Then `COc1ccc2c(c1)CC/C(=C/c1ccncc1)C2=O`, with 11.5% (inactive); and `COc1cc(/C=C(\C#N)c2nc3ccc(C)cc3[nH]2)c([N+](=O)[O-])cc1OC`, with 47.8% (inactive); and `O=C1C(c2ccc(F)cc2)N(Cc2ccc3c(c2)OCO3)C(=O)CN1C1CCCC1` (centres undefined), with 7.2% (inactive).
Take `CCCC(=O)NC(c1cccs1)c1cc(Cl)c2cccnc2c1O` (centres undefined): the inhibition is 38.8% (inactive).
Take `Cc1ccc(C)c2nc3sc(C(=O)N4CCOCC4)c(N)c3cc12`: the inhibition is 2.2% (inactive).
In the case of `COc1ccc(NC(=O)CSc2ccc(F)cc2)cc1S(=O)(=O)N1CCCCC1` it was 8.6% (inactive).
Then `CCN1C(=O)/C(=C/C=C2/SCCN2C)SC1=S`, with 27.6% (inactive).
In the case of `CCNc1nc(NCC)n2c(SCC(=O)c3ccc(C(C)C)cc3)nnc2n1` it was -21% (inactive).
For `CC(=O)NC1(C(F)(F)F)NC(=O)N(c2ccc(F)cc2)C1=O` (centres undefined), the inhibition is -10.2% (inactive).
In the case of `CCOC(=O)C1(Cc2ccccc2C)CCCN(Cc2cc(OC)c(O)c(OC)c2)C1` (centres undefined) it was 65.5% (active).
Then `Cc1cc(C)c(C(=O)COc2cccnc2[N+](=O)[O-])cc1C`, with 24.3% (inactive); and `COc1cccc(NC2=NC3(CCCCC3)N=C(N)N2)c1`, with -6.8% (inactive).
Then `Cc1cc(N2CCCCC2)ccc1[N+](=O)[O-]`, with 44.8% (inactive).
For the compound `Cc1cc(C)n(CCCO)c(=O)c1C#N`, the inhibition was -3.9% (inactive).
Then `COC(=O)c1ccccc1NC(=O)c1ccc(-c2cccc(Cl)c2)o1`, with 6.9% (inactive); and `COc1cc(OC)cc(C(=O)NNC(=S)NCc2ccco2)c1`, with -10.1% (inactive).
For the compound `O=C(c1cnn(-c2ccccc2)c1)c1ccc2ccccc2c1O`, the inhibition was 23.1% (inactive).
Then `Cc1c(Cl)cccc1NC(=O)Nc1ccc(C(N)=O)cc1`, with 3.7% (inactive); and `COc1ccc(C(=O)N(CN2CCCC2=O)c2ccccc2OC)cc1OC`, with 18.2% (inactive); and `COc1cccc(/C=N/NC(=O)C(=O)N/N=C/c2cccc(OC)c2O)c1O`, with -27.8% (inactive).
In the case of `Cc1ccc(C(=O)NNC(=O)C2CCN(c3nc(C)cc(C)n3)CC2)cc1` it was -8.6% (inactive); in that of `O=C(NCc1ccco1)C1Cc2ccccc2CN1C(=O)c1ccco1` (centres undefined), -0.2% (inactive).
As to `O=C1c2ccccc2-c2onc3ccc(NCc4ccco4)c1c23`, the inhibition was 58.1% (active).
Turning to `CC(NC(=O)C(Cc1ccccc1)NC(=O)c1ccccc1)C(=O)O` (centres undefined), the inhibition is -5.7% (inactive).
Then `Cc1cccc(-c2nnc(SCC#N)n2Cc2ccccc2)c1`, with -0.8% (inactive).
In the case of `Cc1ccccc1NC(=O)c1oc(=O)c2ccccc2c1-c1ccccc1` it was -3.9% (inactive).
Then `CC(=O)c1ccc(Oc2nc(-c3cccnc3)nc3ccccc23)cc1`, with -4.3% (inactive).

Broadly, the inhibition is the change of the read-out against control, counted positive when it falls.
